Assay results from PubChem BioAssay (EPA / NIEHS).
Active and inactive are the calls of the source. How the source made its calls: active means hit-call score of the fitted dose curve at least 0.9, where 1 is the maximum; inactive means score below 0.9.

Assays:
[1] = CEETOX_H295R_OHPROG: CeeTox H295R High-throughput Steroidogenesis Assay for OH-Progesterone (OHPROG) (AID 2283435); conditions: actives raise or lower the signal;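 on AC50: 17alpha-hydroxyprogesterone secreted into medium measured by HPLC-MS/MS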
How it was run: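 Medium steroid levels read by LC-MS/MS after 48 h chemical treatment (0.1% DMSO) of human adrenal H295R cells that had been forskolin-primed (10 uM, 48 h). Gain or loss fitted against DMSO; MTT cytotoxicity checked per well.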

[2] = CEETOX_H295R_PROG: CeeTox H295R High-throughput Steroidogenesis Assay for Progesterone (PROG) (AID 2283442); conditions: actives raise or lower the signal;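 on AC50: human H295R adrenal cells primed with 10 µM forskolin before dosing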
How it was run: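 Measured analyte is progesterone secreted by H295R cells at 48 h of chemical treatment, following 10 uM forskolin priming. Quantitation used HPLC-MS/MS against a 7-point standard curve; cytotoxicity was checked by MTT absorbance.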

[3] = CEETOX_H295R_CORTIC: CeeTox H295R High-throughput Steroidogenesis Assay for Corticosterone (CORTIC) (AID 2283437); conditions: actives raise or lower the signal;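 on AC50: human H295R adrenal cells prestimulated with forskolin before chemical exposure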
How it was run: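 Medium corticosterone was quantified by tandem mass spectrometry following 48 hours of chemical exposure (0.1% DMSO) in human H295R cells previously stimulated 48 hours with 10 uM forskolin. Viability checked by MTT; chemicals diluted and retested when viability fell below 70%.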

[4] = CEETOX_H295R_CORTISOL: CeeTox H295R High-throughput Steroidogenesis Assay for Cortisol (AID 2283438); conditions: actives raise or lower the signal
How it was run: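 Cortisol measured by HPLC-MS/MS after MTBE extraction of medium from H295R cells exposed 48 h to chemical (0.1% DMSO), following 48 h prestimulation with 10 uM forskolin. Viability assessed by MTT in the same wells.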

[5] = CEETOX_H295R_DOC: CeeTox H295R High-throughput Steroidogenesis Assay for DOC (AID 2283439); conditions: actives raise or lower the signal
How it was run: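 11-Deoxycorticosterone quantified in medium by MTBE extraction and HPLC-MS/MS after 48 h chemical exposure (0.1% DMSO) of forskolin-primed (10 uM, 48 h) H295R cells. Same-well MTT viability; data fitted bidirectionally against DMSO.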

[6] = CEETOX_H295R_ESTRADIOL: CeeTox H295R High-throughput Steroidogenesis Assay for Estradiol (AID 2283440); conditions: actives raise or lower the signal;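 further: estradiol secreted into medium quantified by LC-MS/MS after dansyl derivatisation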
Method: (§1) CEETOX_H295R is a cell-based, multiplexed-readout assay that uses H295R, a human adrenal gland cell line, with measurements taken at 48 hours after chemical dosing in a 96-well plate.CEETOX_H295R_ESTRADIOL is one of 23 assay component(s) measured or calculated from the CEETOX_H295R assay. It is designed to make measurements of hormone induction, a form of inducible reporter, as detected with absorbance signals by HPLC-MS-MS technology.Data from the assay component CEETOX_H295R_ESTRADIOL was analyzed into 1 assay endpoint. This assay endpoint, CEETOX_H295R_ESTRADIOL, was analyzed with bidirectional fitting relative to DMSO as the negative control and baseline of activity. […] To generalize the intended target to other relatable targets, this assay endpoint is annotated to the steroid hormone intended target family, where the subfamily is estrogens.
Cell culture and media preparation procedures were conducted in accordance with OECD Test No. 456 guidelines, with minor modifications. H295R cells (ATCC CRL-2128) were expanded for 5 passages and frozen in batches in liquid nitrogen. Prior to the steroidogenesis assay, H295R cells were thawed and passed at least 4 times. The maximum passage was 10. Cells were maintained in a 1:1 mixture of DMEM/F12 supplemented with 5ml/L ITS+ Premix (BD Bioscience) and 12.5 ml/L Nu-Serum (BD Bioscience). After seeding cells into 96-well plates at 50-60% confluency, cells were allowed to adhere overnight. Prior to chemical testing, culture medium was replaced with 175 uL medium containing 10 uM forskolin to stimulate steroidogenesis for 48 hours. Following prestimulation, forskolin medium was replaced with medium containing test chemical solubilized in DMSO (ensuring a final concentration of 0.1% DMSO). Test chemicals were incubated for 48 hours, then the medium was removed and split into 2 vials containing approximately 75uL each, and stored at -80 C prior to hormone analysis. For steroid quantification, media samples were shipped to OpAns, LLC (Durham, NC) on dry ice, and samples were thawed to room temperature prior to liquid-liquid extraction. Steroid hormones were extracted from media samples using methyl tertbutyl ether (MTBE). An extra derivatization with dansyl chloride was included for estrogen (estrone and estradiol) detection only. Steroid hormones were separated by HPLC, eluted using a reverse phase C18 gradient with electrospray positive ionization, followed by quantification by tandem mass spectrometry (MS/MS). Data were acquired on a MassHunter Workstation Acquisition version B03.01 (Agilent Technologies, Inc.) and processed using MassHunter Quantitative Analysis for QQQ. Accuracy was determined for each hormone analyte from 3 standards to determine upper and lower limits of quantification (ULOQ and LLOQ, respectively) using a 7-point standard curve. Precision and accuracy of the extraction and quantification methods were calculated as the percent relative standard deviation (%RSD) of the spiked standards and percent spiked standard recovered, respectively. […] Test medium was removed following chemical exposure, and cell viability was evaluated in the same wells by MTT. MTT procedures were as follows: after removal of test medium, 500 uL of 0.5 mg/ml of 3-[4,5-dimethylthiazol-2-y]2,5-diphenyltetrazoliumbromide solution was added to the cells. Following a 4-hour incubation at 37 C and 5% CO2 to allow formazan-crystal formation, the MTT solution was removed and blue formazan salt crystals were solubilized using 500uL anhydrous isopropanol with shaking for 20 minutes. Absorbance was read at 570 and 650nm using a Packard Fusion microplate reader. Background correction of absorbance units was used to determine percent change relative to controls. […] When a test chemical reduced cell viability to 20% - 70%, the test chemical was diluted 10-fold and re-evaluated, but if cell viability was <20%, then the test chemical was diluted 100-fold and re-evaluated. […]

[7] = CEETOX_H295R_ESTRONE: CeeTox H295R High-throughput Steroidogenesis Assay for Estrone (AID 2283441); conditions: actives raise or lower the signal;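 on AC50: human adrenal H295R cells prestimulated with forskolin for two days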
How it was run: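 Estrone secreted into medium quantified by LC-MS/MS after dansyl chloride derivatization, following 48 h chemical exposure (0.1% DMSO final) of forskolin-prestimulated (10 uM, 48 h) H295R cells; gain or loss fitted against DMSO; MTT viability in same wells.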

[8] = CEETOX_H295R_ANDR: CeeTox H295R High-throughput Steroidogenesis Assay for Androstenedione (ANDR) (AID 2283436); conditions: actives raise or lower the signal;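 further: human H295R adrenal cells exposed for 48 h with androstenedione measured in medium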
Method: as §1, with “plate.CEETOX_H295R_ANDR” for “plate.CEETOX_H295R_ESTRADIOL”, “CEETOX_H295R_ANDR” for “CEETOX_H295R_ESTRADIOL”, “CEETOX_H295R_ANDR,” for “CEETOX_H295R_ESTRADIOL,”, “androgens.” for “estrogens.”
Cell culture and media preparation procedures were conducted in accordance with OECD Test No. 456 guidelines, with minor modifications. H295R cells (ATCC CRL-2128) were expanded for 5 passages and frozen in batches in liquid nitrogen. Prior to the steroidogenesis assay, H295R cells were thawed and passed at least 4 times. The maximum passage was 10. Cells were maintained in a 1:1 mixture of DMEM/F12 supplemented with 5ml/L ITS+ Premix (BD Bioscience) and 12.5 ml/L Nu-Serum (BD Bioscience). After seeding cells into 96-well plates at 50-60% confluency, cells were allowed to adhere overnight. […] Test chemicals were incubated for 48 hours, then the medium was removed and split into 2 vials containing approximately 75uL each, and stored at -80 C prior to hormone analysis. For steroid quantification, media samples were shipped to OpAns, LLC (Durham, NC) on dry ice, and samples were thawed to room temperature prior to liquid-liquid extraction. Steroid hormones were extracted from media samples using methyl tertbutyl ether (MTBE). An extra derivatization with dansyl chloride was included for estrogen (estrone and estradiol) detection only. Steroid hormones were separated by HPLC, eluted using a reverse phase C18 gradient with electrospray positive ionization, followed by quantification by tandem mass spectrometry (MS/MS). Data were acquired on a MassHunter Workstation Acquisition version B03.01 (Agilent Technologies, Inc.) and processed using MassHunter Quantitative Analysis for QQQ. Accuracy was determined for each hormone analyte from 3 standards to determine upper and lower limits of quantification (ULOQ and LLOQ, respectively) using a 7-point standard curve. Precision and accuracy of the extraction and quantification methods were calculated as the percent relative standard deviation (%RSD) of the spiked standards and percent spiked standard recovered, respectively. […] Test medium was removed following chemical exposure, and cell viability was evaluated in the same wells by MTT. MTT procedures were as follows: after removal of test medium, 500 uL of 0.5 mg/ml of 3-[4,5-dimethylthiazol-2-y]2,5-diphenyltetrazoliumbromide solution was added to the cells. Following a 4-hour incubation at 37 C and 5% CO2 to allow formazan-crystal formation, the MTT solution was removed and blue formazan salt crystals were solubilized using 500uL anhydrous isopropanol with shaking for 20 minutes. Absorbance was read at 570 and 650nm using a Packard Fusion microplate reader. Background correction of absorbance units was used to determine percent change relative to controls. […] When a test chemical reduced cell viability to 20% - 70%, the test chemical was diluted 10-fold and re-evaluated, but if cell viability was <20%, then the test chemical was diluted 100-fold and re-evaluated. Test chemical dilutions were made until cell viability was >/=70%. MTT assays were also conducted for duplicates of all concentrations of chemicals tested in concentration-response studies.

[9] = read-out: Tumor necrosis factor receptor superfamily member 6 (Homo sapiens) (UniProt P25445); experiment: LTEA_HepaRG_FAS: Life Technologies and Expression Analysis (LTEA) Assay for Fas cell surface death receptor (FAS) using HepaRG (AID 2283447); conditions: mRNA level, 48 h; actives raise or lower the signal
How it was run: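 FAS transcript level was measured by TaqMan qRT-PCR against three housekeeping genes after 48 h chemical exposure. Cells were HepaRG, 0.5% DMSO vehicle, with a top concentration of 100 uM and half-log dilutions over eight points, in duplicate.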

[10] = read-out: Fatty acid synthase (Homo sapiens) (UniProt P49327); experiment: LTEA_HepaRG_FASN: Life Technologies and Expression Analysis (LTEA) Assay for Fatty Acid Synthase (FASN) using HepaRG (AID 2283448); conditions: mRNA level, 48 h; actives raise or lower the signal
How it was run: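 FASN transcript measured by TaqMan qRT-PCR, normalised to three housekeeping genes, after 48 h chemical exposure of HepaRG cells. Eight-point half-log series from 100 uM in 0.5% DMSO, duplicates; gain or loss fitted against vehicle.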

Measured: AC50

Chain of Fatty acid synthase (Homo sapiens) (P49327 whole entry, looked up): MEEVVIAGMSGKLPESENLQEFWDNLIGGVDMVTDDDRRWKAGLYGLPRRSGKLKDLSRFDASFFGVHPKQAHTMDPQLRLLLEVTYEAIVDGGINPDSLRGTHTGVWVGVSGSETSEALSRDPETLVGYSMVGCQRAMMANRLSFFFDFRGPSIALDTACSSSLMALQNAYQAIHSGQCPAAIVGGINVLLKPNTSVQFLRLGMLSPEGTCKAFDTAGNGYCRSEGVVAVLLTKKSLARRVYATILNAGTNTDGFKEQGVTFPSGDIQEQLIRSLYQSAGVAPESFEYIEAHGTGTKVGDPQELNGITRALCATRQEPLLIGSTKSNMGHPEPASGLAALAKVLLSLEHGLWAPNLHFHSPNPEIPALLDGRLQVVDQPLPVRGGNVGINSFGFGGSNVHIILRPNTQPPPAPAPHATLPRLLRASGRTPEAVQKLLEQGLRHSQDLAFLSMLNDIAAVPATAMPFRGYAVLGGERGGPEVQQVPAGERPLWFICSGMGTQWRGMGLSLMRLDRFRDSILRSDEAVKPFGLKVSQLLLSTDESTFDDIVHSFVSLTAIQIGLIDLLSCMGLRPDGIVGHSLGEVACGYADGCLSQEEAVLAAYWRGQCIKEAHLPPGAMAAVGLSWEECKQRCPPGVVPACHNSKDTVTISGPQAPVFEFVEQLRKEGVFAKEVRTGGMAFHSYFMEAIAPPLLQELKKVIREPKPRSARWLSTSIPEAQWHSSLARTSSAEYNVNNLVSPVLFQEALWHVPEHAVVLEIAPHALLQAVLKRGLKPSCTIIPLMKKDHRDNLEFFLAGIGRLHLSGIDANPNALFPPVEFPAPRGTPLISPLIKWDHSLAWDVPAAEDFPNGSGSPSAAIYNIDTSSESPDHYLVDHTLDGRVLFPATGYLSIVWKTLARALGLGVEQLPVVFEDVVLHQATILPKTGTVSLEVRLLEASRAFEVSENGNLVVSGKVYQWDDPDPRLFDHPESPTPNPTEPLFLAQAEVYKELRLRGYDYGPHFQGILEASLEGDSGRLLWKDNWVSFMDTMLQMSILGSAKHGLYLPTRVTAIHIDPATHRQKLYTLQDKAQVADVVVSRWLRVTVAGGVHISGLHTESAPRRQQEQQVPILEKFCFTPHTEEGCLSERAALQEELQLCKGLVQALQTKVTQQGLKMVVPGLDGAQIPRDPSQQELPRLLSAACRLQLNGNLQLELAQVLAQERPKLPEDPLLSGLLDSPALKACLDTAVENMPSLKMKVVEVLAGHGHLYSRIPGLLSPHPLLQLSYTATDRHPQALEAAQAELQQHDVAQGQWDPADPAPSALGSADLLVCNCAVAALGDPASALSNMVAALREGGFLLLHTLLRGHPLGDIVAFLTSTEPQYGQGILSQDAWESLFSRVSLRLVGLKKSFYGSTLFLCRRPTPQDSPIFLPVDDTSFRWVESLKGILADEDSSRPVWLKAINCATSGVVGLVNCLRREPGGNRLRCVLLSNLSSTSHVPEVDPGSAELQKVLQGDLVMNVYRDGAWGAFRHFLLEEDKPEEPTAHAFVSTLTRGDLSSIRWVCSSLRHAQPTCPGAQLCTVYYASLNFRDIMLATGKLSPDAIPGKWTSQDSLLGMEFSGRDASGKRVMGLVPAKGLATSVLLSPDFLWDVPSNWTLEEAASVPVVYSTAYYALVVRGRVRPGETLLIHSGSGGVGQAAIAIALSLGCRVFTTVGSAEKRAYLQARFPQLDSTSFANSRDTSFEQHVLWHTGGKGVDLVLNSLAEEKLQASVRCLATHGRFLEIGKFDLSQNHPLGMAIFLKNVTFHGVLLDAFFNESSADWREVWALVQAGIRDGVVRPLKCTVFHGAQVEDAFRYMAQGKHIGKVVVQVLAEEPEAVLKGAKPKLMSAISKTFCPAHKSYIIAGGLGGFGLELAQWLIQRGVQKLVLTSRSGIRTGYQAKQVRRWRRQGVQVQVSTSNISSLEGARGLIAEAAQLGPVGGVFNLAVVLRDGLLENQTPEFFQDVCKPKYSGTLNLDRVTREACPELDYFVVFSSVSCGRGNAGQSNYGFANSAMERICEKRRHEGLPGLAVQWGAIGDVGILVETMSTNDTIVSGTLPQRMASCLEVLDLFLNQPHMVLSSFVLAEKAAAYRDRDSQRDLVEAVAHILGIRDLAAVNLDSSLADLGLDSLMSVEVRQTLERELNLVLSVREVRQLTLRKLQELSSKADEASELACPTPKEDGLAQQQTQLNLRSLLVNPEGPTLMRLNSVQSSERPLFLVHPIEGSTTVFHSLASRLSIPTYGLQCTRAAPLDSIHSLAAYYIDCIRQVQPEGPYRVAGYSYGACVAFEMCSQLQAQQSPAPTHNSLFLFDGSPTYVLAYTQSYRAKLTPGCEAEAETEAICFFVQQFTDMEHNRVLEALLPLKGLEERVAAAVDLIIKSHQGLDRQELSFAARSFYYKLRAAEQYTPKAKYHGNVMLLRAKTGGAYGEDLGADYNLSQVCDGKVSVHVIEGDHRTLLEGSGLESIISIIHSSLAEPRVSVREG

CSc1nc(NC2CC2)nc(NC(C)(C)C)n1
inactive: [1] | [2]

CC1COc2ccccc2N1C(=O)C(Cl)Cl (stereo not given)
inactive: [6] | [7] | [2]
active: [3] 9.46 µM | [4] 32.3 µM | [5] 10.4 µM

O=C(O)C[C@H](O)C[C@H](O)/C=C/c1c(C2CC2)nc2ccccc2c1-c1ccc(F)cc1
inactive: [4]
active: [1] 0.0582 µM | [8] 0.0768 µM | [3] 0.0418 µM | [5] 0.0331 µM | [2] 0.0233 µM

NC(=O)Nc1ccc(Cl)cc1
active: [3] 27.6 µM
not listed: [8] | [9] | [10]
inactive: all other assays above

Cc1cccc(C)c1C
inactive: [1] | [3] | [4] | [5] | [2]

c1ccc(CCCc2ccccn2)cc1
inactive: [1] | [6] | [7]
active: [2] 50 µM

C=CC(C)(C)O
not listed: [9] | [10]
inactive: all other assays above

CC(C)=CCCC(C)=CCCC(C)=CCO
active: [1] 31.5 µM

C#C[C@]1(O)CC[C@H]2[C@@H]3CCC4=Cc5oncc5C[C@]4(C)[C@H]3CC[C@@]21C
inactive: [5]
active: [1] 0.871 µM | [3] 14.5 µM | [4] 3.34 µM | [6] 5.57 µM | [7] 3.42 µM | [2] 0.225 µM

Nc1cc([N+](=O)[O-])ccc1Cl
inactive: [8] | [3] | [4] | [5] | [2]
active: [1] 39.3 µM

Cc1ccc2n[nH]nc2c1
not listed: [8] | [9] | [10]
inactive: all other assays above

O=c1cc(-c2ccccc2)oc2cc(O)cc(O)c12
active: [1] 16.6 µM | [3] 5.66 µM | [5] 12.2 µM | [2] 16.1 µM
inactive: [8] | [4]

O=C(O)c1ccc([N+](=O)[O-])cc1
not listed: [6] | [7] | [8]
inactive: all other assays above

C=CCOc1nc(OCC=C)nc(OCC=C)n1
active: [3] 31.7 µM | [4] 29.3 µM | [2] 50 µM
inactive: [1] | [5]

Nc1ccc(F)c([N+](=O)[O-])c1
active: [1] 37.7 µM | [2] 50 µM
inactive: [3] | [4] | [5] | [6] | [7]

COc1cc2ncnc(Nc3cccc(Cl)c3)c2cc1OC
active: [5] 0.496 µM
not listed: [9] | [10]
inactive: all other assays above

CC1(C)[C@H](C(=O)OCc2cccc(Oc3ccccc3)c2)[C@@H]1C=C(Cl)Cl
inactive: [1] | [8] | [3] | [4] | [5] | [2]

CC(C)c1cccc(O)c1
active: [1] 39 µM
not listed: [8] | [9] | [10]
inactive: all other assays above
